# Values without a mark were called inactive.
# Assays:
# Assay in all cases: log2 ratio of Biotin-Ahx-Ub-VS probe labelling (fragment/DMSO); higher = less target engagement (more negative = stronger competition), active = hit call of the paper (q ≤ 0.05, log2 ratio ≤ -1)
# Conditions in all cases: compound concentration: 200 uM; treatment time: 3 h
# [1] = biological target: T1, ALG13 (UniProt Q9NP73)
# T1 sequence (whole entry): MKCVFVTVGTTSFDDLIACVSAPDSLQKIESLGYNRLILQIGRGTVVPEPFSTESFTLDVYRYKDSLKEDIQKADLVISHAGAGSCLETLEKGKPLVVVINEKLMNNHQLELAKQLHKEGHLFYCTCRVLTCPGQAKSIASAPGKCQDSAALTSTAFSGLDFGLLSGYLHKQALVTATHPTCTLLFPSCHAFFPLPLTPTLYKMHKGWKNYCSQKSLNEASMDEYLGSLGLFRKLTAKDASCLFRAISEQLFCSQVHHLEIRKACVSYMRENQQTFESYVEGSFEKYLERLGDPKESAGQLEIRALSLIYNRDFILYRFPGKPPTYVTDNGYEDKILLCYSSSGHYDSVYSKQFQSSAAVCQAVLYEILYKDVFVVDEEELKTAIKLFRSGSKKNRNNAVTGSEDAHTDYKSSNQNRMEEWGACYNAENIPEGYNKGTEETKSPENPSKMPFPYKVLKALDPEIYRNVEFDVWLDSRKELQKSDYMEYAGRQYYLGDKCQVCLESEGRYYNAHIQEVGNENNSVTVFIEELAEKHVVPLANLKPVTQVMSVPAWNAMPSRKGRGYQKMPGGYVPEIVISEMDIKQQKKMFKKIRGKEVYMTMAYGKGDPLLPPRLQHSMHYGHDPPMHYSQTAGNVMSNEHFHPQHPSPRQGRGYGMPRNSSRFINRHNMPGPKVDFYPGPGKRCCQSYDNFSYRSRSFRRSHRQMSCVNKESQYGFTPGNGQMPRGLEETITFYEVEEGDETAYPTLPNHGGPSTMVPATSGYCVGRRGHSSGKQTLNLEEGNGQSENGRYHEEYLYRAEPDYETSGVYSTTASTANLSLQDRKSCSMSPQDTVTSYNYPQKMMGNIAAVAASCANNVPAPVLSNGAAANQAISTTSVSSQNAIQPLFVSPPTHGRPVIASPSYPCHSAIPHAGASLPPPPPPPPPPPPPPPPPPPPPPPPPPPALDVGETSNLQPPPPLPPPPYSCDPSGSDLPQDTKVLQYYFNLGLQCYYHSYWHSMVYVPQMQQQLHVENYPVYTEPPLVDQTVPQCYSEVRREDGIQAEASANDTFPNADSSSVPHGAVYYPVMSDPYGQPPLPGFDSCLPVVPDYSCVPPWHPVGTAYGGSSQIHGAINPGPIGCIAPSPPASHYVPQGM
# How it was run: (§1)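 Labelling with Biotin-Ahx-Ub-VS (0.5 µM final, 1 h) followed a 3 h triplicate treatment of HEK293T lysate (495 µg per sample, Tris/CHAPS/IGEPAL buffer with protease inhibitors) with fragment at 200 µM or vehicle. Labelled DUBs were NeutrAvidin-enriched, digested with LysC and trypsin, and run by diaPASEF LC-MS/MS. The values, average log2 fragment/vehicle ratios by unpaired t-test, come from global-median-normalised Spectronaut label-free quantities. Proteins with ≥2 unique peptides were used.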
# [2] = biological target: ATXN3 (UniProt P54252)
# Sequence of ATXN3 (P54252 whole entry): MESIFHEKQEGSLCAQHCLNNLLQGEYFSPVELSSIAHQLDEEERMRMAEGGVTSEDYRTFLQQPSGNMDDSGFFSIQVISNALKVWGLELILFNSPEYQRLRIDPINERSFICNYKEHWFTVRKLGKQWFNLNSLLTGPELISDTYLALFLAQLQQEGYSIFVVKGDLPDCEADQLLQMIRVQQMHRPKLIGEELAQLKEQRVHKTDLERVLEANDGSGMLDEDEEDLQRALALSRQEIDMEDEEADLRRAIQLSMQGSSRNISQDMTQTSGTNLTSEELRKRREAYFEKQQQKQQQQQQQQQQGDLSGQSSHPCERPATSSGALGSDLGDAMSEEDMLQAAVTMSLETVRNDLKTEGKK
# How it was run: as §1
# [3] = biological target: T2, BAP1 (UniProt Q92560)
# T2 sequence (whole entry): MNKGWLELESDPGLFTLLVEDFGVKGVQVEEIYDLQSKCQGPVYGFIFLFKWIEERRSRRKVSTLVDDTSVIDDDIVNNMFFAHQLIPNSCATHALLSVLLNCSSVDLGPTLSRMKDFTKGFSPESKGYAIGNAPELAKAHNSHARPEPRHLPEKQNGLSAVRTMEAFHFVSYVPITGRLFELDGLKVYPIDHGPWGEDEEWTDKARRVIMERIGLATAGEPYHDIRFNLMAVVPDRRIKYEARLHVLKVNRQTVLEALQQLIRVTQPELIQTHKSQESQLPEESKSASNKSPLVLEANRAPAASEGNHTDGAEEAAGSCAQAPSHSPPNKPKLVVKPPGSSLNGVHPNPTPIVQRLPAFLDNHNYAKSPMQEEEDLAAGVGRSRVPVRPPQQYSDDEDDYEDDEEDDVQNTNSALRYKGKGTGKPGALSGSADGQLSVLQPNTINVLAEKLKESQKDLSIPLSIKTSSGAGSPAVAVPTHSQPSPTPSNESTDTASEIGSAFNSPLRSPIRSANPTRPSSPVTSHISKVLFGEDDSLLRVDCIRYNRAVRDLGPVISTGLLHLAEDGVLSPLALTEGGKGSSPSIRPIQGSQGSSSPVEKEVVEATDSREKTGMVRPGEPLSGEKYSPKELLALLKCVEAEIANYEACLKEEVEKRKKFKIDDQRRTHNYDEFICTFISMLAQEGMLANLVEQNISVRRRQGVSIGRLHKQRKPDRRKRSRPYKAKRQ
# How it was run: as §1
# [4] = biological target: EIF3F (UniProt O00303)
# Sequence of EIF3F (O00303 whole entry): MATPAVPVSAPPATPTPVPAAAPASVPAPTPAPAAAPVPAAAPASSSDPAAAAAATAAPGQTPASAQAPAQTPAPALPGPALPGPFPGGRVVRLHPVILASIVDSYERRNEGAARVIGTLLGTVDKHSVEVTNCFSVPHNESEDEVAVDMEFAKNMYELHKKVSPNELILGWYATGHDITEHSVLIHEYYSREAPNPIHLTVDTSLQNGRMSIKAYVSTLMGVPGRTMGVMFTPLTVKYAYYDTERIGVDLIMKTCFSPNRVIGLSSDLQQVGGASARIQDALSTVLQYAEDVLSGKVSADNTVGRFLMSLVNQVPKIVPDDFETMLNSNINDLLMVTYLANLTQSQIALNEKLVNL
# How it was run: as §1
# [5] = biological target: EIF3H (UniProt O15372)
# Sequence of EIF3H (O15372 whole entry): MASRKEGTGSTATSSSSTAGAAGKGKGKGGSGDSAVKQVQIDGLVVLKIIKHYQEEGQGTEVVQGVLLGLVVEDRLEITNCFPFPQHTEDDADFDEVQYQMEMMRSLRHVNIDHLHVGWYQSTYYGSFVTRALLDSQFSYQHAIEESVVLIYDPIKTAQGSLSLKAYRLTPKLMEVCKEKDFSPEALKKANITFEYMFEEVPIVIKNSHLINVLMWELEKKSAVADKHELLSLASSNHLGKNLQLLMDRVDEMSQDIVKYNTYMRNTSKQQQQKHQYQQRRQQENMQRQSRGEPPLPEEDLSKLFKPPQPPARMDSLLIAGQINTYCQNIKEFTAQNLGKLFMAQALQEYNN
# How it was run: as §1
# [6] = biological target: T3, FAM105A (UniProt Q9NUU6)
# T3 sequence (whole entry): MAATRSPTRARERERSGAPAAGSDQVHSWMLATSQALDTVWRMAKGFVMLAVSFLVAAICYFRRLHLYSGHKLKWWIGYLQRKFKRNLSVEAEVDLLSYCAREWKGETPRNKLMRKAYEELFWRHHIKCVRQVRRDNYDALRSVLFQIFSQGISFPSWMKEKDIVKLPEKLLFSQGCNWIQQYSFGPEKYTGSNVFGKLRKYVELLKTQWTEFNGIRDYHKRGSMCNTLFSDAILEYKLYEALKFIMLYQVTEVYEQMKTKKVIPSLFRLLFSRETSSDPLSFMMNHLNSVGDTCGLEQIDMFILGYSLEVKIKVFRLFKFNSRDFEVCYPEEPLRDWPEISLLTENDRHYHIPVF
# How it was run: as §1
# [7] = biological target: OTUB1 (UniProt Q96FW1)
# Sequence of OTUB1 (Q96FW1 whole entry): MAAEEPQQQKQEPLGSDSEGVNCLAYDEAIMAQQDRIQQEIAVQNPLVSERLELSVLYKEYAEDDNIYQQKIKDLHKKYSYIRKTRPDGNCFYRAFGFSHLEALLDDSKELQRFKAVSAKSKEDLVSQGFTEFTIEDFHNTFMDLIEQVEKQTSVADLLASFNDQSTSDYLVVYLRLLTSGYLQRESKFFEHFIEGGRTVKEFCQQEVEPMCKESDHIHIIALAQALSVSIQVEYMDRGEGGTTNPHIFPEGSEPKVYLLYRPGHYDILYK
# How it was run: as §1
# [8] = biological target: T4, OTUD4 (UniProt Q01804)
# T4 sequence (whole entry): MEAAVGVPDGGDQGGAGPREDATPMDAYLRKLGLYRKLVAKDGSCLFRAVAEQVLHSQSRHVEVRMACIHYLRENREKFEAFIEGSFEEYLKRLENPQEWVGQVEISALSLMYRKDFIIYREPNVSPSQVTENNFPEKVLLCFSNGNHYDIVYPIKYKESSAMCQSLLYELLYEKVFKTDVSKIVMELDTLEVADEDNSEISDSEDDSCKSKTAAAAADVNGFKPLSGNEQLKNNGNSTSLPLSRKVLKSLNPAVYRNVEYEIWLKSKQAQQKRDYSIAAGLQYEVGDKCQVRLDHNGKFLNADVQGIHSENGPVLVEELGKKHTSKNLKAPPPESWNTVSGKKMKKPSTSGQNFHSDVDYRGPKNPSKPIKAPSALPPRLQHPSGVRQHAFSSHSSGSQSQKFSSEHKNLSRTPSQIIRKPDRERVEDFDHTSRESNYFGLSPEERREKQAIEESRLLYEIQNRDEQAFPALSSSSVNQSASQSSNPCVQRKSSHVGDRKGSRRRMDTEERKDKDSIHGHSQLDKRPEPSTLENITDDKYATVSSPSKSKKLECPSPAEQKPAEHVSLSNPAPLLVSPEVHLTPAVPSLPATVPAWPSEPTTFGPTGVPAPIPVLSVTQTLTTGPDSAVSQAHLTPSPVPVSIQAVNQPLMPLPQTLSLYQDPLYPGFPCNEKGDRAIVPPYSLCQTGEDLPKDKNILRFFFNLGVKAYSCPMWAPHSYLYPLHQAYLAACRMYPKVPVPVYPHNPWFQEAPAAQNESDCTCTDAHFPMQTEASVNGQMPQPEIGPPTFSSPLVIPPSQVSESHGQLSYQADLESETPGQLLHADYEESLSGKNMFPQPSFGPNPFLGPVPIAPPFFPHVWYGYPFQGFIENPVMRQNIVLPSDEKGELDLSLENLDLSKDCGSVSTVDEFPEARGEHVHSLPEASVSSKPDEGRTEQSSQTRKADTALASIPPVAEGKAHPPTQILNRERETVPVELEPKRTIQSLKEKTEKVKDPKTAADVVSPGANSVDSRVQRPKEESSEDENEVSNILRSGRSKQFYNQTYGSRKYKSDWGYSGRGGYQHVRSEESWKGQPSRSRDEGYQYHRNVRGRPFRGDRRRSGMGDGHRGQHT
# How it was run: as §1
# [9] = biological target: T5, OTUD5 (UniProt Q96G74)
# T5 sequence (whole entry): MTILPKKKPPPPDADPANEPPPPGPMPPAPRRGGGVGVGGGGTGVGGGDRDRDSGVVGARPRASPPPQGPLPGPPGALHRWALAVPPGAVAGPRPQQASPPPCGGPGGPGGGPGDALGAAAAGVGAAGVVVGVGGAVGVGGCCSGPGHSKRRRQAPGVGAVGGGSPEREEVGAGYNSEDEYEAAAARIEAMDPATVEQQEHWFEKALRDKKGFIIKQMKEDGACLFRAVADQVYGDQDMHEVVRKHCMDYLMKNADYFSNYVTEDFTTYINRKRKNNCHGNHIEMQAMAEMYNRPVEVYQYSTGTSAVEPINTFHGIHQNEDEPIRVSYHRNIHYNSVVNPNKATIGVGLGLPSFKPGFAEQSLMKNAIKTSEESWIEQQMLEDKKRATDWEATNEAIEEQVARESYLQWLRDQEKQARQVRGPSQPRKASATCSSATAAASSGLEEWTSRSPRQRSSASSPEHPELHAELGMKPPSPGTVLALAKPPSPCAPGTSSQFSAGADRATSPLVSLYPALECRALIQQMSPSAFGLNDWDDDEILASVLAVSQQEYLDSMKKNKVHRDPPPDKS
# How it was run: as §1
compound,measurement,setting,value
Cc1nc(CC2CCN(C(=O)CCl)CC2)no1,log2 ratio of Biotin-Ahx-Ub-VS probe labelling,[1],-0.358
same,log2 ratio of Biotin-Ahx-Ub-VS probe labelling,[2],-1.02 (active)
same,log2 ratio of Biotin-Ahx-Ub-VS probe labelling,[3],-1.08
same,log2 ratio of Biotin-Ahx-Ub-VS probe labelling,[4],-0.302
same,log2 ratio of Biotin-Ahx-Ub-VS probe labelling,[5],-0.111
same,log2 ratio of Biotin-Ahx-Ub-VS probe labelling,[6],-0.155
same,log2 ratio of Biotin-Ahx-Ub-VS probe labelling,[7],-0.686
same,log2 ratio of Biotin-Ahx-Ub-VS probe labelling,[8],-0.753
same,log2 ratio of Biotin-Ahx-Ub-VS probe labelling,[9],-0.888

# Reference: the supplement of paper PMC11732987, “Enantioselective OTUD7B fragment discovery through chemoproteomics screening and high-throughput optimisation” (Communications Chemistry, 2025)
